“And” between values parts separate entries of the source, which are not always exact repeats. Equal entries are not always repeated. Records with an inconclusive call do not appear. A call without a number means that no potency is given here. Some compounds were tested as several samples or in several runs, with calls that do not always agree. The source made the active and inactive calls. The call rests on the fitted dose curve.
The molecules below were run against Acetylcholinesterase (Homo sapiens) (UniProt P22303) (assay: Acetylcholinesterase (AChE) small molecule antagonists: fluorescence cell-based qHTS assay (AID 1347398; further: nearly all actives have a fitted effect of over 50% in size)). Details: SH-SY5Y cells; Potency: AChE activity; series mostly up to 115 µM; activity change, negative = inhibition: at the top concentration.
From the text: National Center for Advancing Translational Sciences [NCATS]
Division of Preclinical Innovation [DPI]
U.S. Environmental Protection Agency [EPA]
National Institutes of Environmental Health Sciences [NIEHS]
National Toxicology Program [NTP]
U.S. Food and Drug Administration [FDA]
Acetylcholinesterase (AChE) is the primary cholinesterase in the body that hydrolyzes a key neurotransmitter, acetylcholine. Inhibition of AChE activity can lead to neurotoxicity. Known inhibitors of AChE include organophosphorous pesticides (OP), chemical warfare agents, drugs, and various phytochemicals.
A homogenous cell-based assay using Amplitetrade mark Fluorimetric Acetylcholinesterase Assay Kit *Green Fluorescence* (AAT Bioquest, Sunnyvale, CA) was used to evaluate the chemicals in the Tox21 10K library that inhibit AChE activity. The assay uses Thiolite Green to quantify the thiocholine produced from the hydrolysis of acetylthiocholine by AChE from the SH-SY5Y cells. AChE can hydrolyze acetylthiocholine to create thiocholine. Thiolite Green is fluorescent when reacting with thiocholine. It has spectral properties similar to those of fluorescein. The fluorescence intensity of Thiolite Green is used to measure AChE activity. Its signal can be easily read by a fluorescence microplate reader at Ex/Em = 490/520 nm.
Tox21 Assay Protocol Summary:
For cell-based AChE assay, 2,000 SH-SY5Y cells in 4 uL/well were dispensed into black, clear-bottom 1536-well plates using a Multidrop Combi (Thermo Scientific) dispenser. The assay plates were incubated overnight at 37 C to allow cells to attach to the wells, followed by the transfer of 23 nL compound or DMSO (vehicle control) by a Pintool station (Wako Automation, CA). The plates were incubated for 30 min at 37 C and 5% CO2, followed by the addition of 4 uL of detection cocktail solution (ThioliteGreen, acetylthiocholine) into each well using Flying Reagent Dispenser (Beckman Coulter, CA) and then following 40 min incubation at room temperature. Fluorescent intensity (Ex/Em = 490/520 nm) was measured using an Envision plate reader (PerkinElmer, MA).
Potency means the concentration at half of the fitted maximal effect.

Chain of Acetylcholinesterase (Homo sapiens) (P22303 whole entry, looked up): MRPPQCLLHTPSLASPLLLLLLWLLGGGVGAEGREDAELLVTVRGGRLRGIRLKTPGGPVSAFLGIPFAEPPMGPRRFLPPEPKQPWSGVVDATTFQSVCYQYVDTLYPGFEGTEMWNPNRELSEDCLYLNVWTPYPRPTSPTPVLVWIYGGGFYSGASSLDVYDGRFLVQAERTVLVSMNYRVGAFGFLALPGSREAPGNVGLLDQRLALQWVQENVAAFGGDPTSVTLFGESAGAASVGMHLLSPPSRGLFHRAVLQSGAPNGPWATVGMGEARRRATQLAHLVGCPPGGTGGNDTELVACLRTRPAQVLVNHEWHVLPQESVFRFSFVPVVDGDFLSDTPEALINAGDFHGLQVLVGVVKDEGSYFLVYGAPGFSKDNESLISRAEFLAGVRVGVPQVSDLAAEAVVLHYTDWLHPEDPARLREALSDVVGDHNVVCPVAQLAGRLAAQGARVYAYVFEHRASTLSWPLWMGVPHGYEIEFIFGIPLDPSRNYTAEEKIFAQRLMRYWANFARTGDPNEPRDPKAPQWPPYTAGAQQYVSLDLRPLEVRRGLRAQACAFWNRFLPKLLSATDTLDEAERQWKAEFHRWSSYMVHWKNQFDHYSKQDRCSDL

Row | Compound | Potency | activity change, negative = inhibition
1 | N#Cc1cccnc1 | inactive | –
2 | COc1ccc(O)c(C(C)(C)C)c1 | inactive | –
3 | CC(O)CN(CC(C)O)CC(C)O (stereo not given) | inactive | –
4 | CC(C)(C#N)N=NC(C)(C)C#N | inactive | –
5 | Cc1ccc(N=CN(C)C=Nc2ccc(C)cc2C)c(C)c1 | inactive | –
6 | CCCCOC(=O)COC(=O)c1ccccc1C(=O)OCCCC | inactive | –
7 | [CH3][Sn]([Cl])([Cl])[Cl] | inactive | –
8 | O=C1CCCO1 | inactive | –
9 | CCOC(=O)c1ccccc1N | inactive | –
10 | N#CC(c1ccccc1)c1ccccc1 | inactive | –
11 | CCOS(=O)(=O)OCC | inactive | –
12 | OCCOCCO | inactive | –
13 | CCCCCCCCCCCCCl | inactive | –
14 | C=CC(=O)OCC(CC)(COC(=O)C=C)COC(=O)C=C | inactive | –
15 | Clc1ccccc1-c1nnc(-c2ccccc2Cl)nn1 | inactive | –
16 | CN(C)c1ccccc1 | inactive | –
17 | Cc1cccc(N=Nc2ccc(N(C)C)cc2)c1 | inactive | –
18 | ClC(Cl)(Cl)c1ccccc1 | inactive | –
19 | COP(=O)(NC(C)=O)SC (stereo not given) | inactive | –
20 | Oc1ccc(Cl)cc1Cl | inactive | –

Row | Compound | Potency | activity change, negative = inhibition
21 | CC(C)(c1ccccc1)c1ccc(O)cc1 | inactive | –
22 | Nc1ccc2ccccc2c1 | inactive | –
23 | O=[N+]([O-])c1ccc(Nc2ccccc2)cc1 | inactive | –
24 | N#Cc1nn(-c2c(Cl)cc(C(F)(F)F)cc2Cl)c(N)c1S(=O)C(F)(F)F (stereo not given) | inactive | –
25 | Clc1ccc(C(Cl)(Cl)Cl)cc1 | inactive | –
26 | CCC(=O)Nc1ccc(Cl)c(Cl)c1 | inactive | –
27 | CNC(=O)Oc1cccc2c1OC(C)(C)C2 | 289 nM (active) and 126 nM (active) | –
28 | ClC(Cl)=C(Cl)C(Cl)=C(Cl)Cl | inactive | –
29 | ClCC(Cl)CCl | inactive | –
30 | Clc1cccc(Cl)c1 | inactive | –
31 | O=[N+]([O-])c1ccc(Cl)c([N+](=O)[O-])c1 | – | -29.5% (inactive)
32 | CCCCCCCCCc1ccc(O)cc1 | inactive | –
33 | CCC/C=N/O | 8.6 µM (active) and inactive | –
34 | CCC[CH2][Sn]([Cl])([CH2]CCC)[CH2]CCC | inactive | –
35 | CC1(C)C(C(=O)OC(C#N)c2cccc(Oc3ccccc3)c2)C1(C)C (stereo not given) | inactive | –
36 | c1ccc2c(c1)Nc1ccccc1S2 | – | 0.478% [at 53.7 µM] (inactive)
37 | CCOP(=O)(O)OCC (tested in a mixture with another compound) | inactive and 39.6 µM (active) | –
38 | CC1=C(C(=O)Nc2ccccc2)SCCO1 | inactive | –
39 | S=c1[nH]c2ccccc2[nH]1 | 10.1 µM (active) and inactive | –
40 | CC(C)=CC1C(C(=O)OCN2C(=O)C3=C(CCCC3)C2=O)C1(C)C (stereo not given) | inactive | –
